High-throughput results deposited in PubChem BioAssay by several laboratories.
NALP3 yeast inh – NALP3 inhibition in yeast; Yeast reconstituted NLRP3/ASC/caspase-1, beta-gal luminescence, 24 h; 0.39% of 330,000 active; AID 2825; inhibition, % at 10 µM;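 active = inhibition of 50% or more; inactive = inhibition below 50%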;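 note: plate controls were induced DMSO wells for no effect and uninduced yeast grown without galactose for full effect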
tim10-1 inh – tim10-1 yeast growth inhibition; S. cerevisiae tim10-1 ts strain growth, BacTiter-Glo, 24 h; inhibition, % at 20 µM; 2.2% of 330,000 active;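 active = inhibition of at least 40%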;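 note: mutant grown at 25 °C; 0% = DMSO wells with yeast and 100% = wells holding no yeast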
PfHsp90 set2 – inhibits growth of yeast expressing Plasmodium falciparum Hsp90; inhibition, % at 9.4 µM; 0.32% of 310,000 active; S. cerevisiae expressing PfHsp90, BacTiter-Glo ATP, 48 h; yeast lacking PDR1 and PDR3 efflux regulators; AID 504621;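 active = every replicate shows inhibition above about 80%, whatever the replicate mean, limit read from the data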;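 note: 0% = DMSO neutral controls and 100% = 20 µM radicicol positive controls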
tim23-1 inh – growth inhibitors of tim23-1 mutant yeast; S. cerevisiae tim23-1 growth, BacTiter-Glo luminescence, 24 h; inhibition, % at 20 µM; 1.3% of 330,000 active; AID 463212;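 active = growth inhibition of the mutant yeast at or above 50%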;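 note: temperature-sensitive mutant grown at 25 °C; plate controls were DMSO-treated mutant yeast for no effect and medium wells lacking yeast for full effect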
TIM10 inh – inhibits growth of TIM10 yeast strain; S. cerevisiae TIM10 strain growth, BacTiter-Glo luminescence, 24 h; AID 463195; 1.4% of 330,000 active; inhibition, % at 10 µM;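 active = inhibition of 40% or more at the single tested concentration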;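 note: wild-type TIM10 isogenic control strain grown at permissive 25 °C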
TIM10 conf – TIM10 yeast growth inhibition, confirmed | AID 463215 | S. cerevisiae tim10 strain growth, BacTiter-Glo luminescence, 24 h | 63% of 4,600 active | inhibition, % at 10 µM | shares compounds with TIM10 inh;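 active = inhibition of yeast growth at or above a set limit in either of two replicates at 10 µM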;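 note: this counterscreen used the strain with wild-type TIM10; 0% = yeast with DMSO and 100% = medium wells lacking yeast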
tim23-1 confirm – tim23-1 yeast growth inhibition, confirmed; shares compounds with tim23-1 inh; S. cerevisiae tim23-1 growth, BacTiter-Glo luminescence, 24 h; inhibition, % at 20 µM; 83% of 4,400 active; AID 463218;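 active = inhibition above about 39% in either of two replicate wells at 20 µM, limit read from the data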;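 note: temperature-sensitive tim23-1 mutant grown at 25 °C; 0% = DMSO wells with yeast and 100% = medium wells without yeast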
Starred values were filed as active, the others as inactive; ? = inconclusive; . = no result given. In the library only some 3.7% were active in any assay of this set; here they are far more common.

SMILES | NALP3 yeast inh | tim10-1 inh | PfHsp90 set2 | tim23-1 inh | TIM10 inh | TIM10 conf | tim23-1 confirm
Cc1cc(NCCCN2CCOCC2)n2nc(C)c(-c3ccccc3)c2n1 | 25.9 | 18.8 | -4.4 | 18.6 | 9.2 | . | .
O=C(Nc1cc(C(F)(F)F)ccc1-n1cncn1)c1ccc(F)cc1Cl | 14.8 | 9.5 | 1.0 | 27.0 | 10.2 | . | .
N#Cc1cn(Cc2cccc(Cl)c2)c2ccccc12 | 33.5 | 26.6 | . | 31.5 | -1.5 | . | .
O=C(C1COc2ccccc2O1)N1CCN(c2ccc([N+](=O)[O-])cc2)CC1 (stereo not drawn) | 12.3 | 35.5 | -12.2 | 61.0* | 43.0* | 46.9* | 54.5*
O=C(c1ccc([N+](=O)[O-])o1)N1CCc2ccccc2C1 | 20.9 | 38.2 | ? | 59.0* | 73.1* | 73.2* | 35.5
CCOC(=O)/C(=C\c1ccc(OC)c(OC)c1)C(=O)c1cccnc1 | 27.3 | 34.6 | 29.9 | 59.4* | 49.8* | 48.4* | 56.3*
CCN(CC)C(=O)Oc1ccc2c(=O)c(-c3ccc(OC)cc3)coc2c1 | 7.8 | 26.0 | -16.8 | 30.6 | 26.7 | . | .
Cc1c(C(=O)Oc2cccc3cccnc23)oc2ccccc12 | 24.7 | 36.3 | -0.8 | 64.6* | 53.5* | 40.5* | 58.3*
CC(C)(C)C(=O)N1CCN(c2ccnc3cc(Cl)ccc23)CC1 | 19.7 | -3.3 | -14.4 | 12.1 | 3.1 | . | .
Cn1c(N)nc2nc(CCc3ccccc3)c(=O)[nH]c2c1=O | 5.4 | -9.5 | 13.1 | -23.8 | -12.3 | . | .
CCOc1ccc(NC(=O)COC(=O)CC2CC3CCC2C3)cc1 (stereo not drawn) | 18.5 | 4.4 | -35.9 | 58.6* | 44.2* | 39.8* | 53.9*
Cc1nc(C)c(-c2csc(Nc3ccccn3)n2)s1 | 13.5 | 26.7 | -5.7 | 53.6* | 48.1* | 47.2* | 45.4*
O=C(Nc1ccc(Br)cc1)Nc1cnccn1 | 41.3 | -1.7 | 1.7 | 3.6 | 3.2 | . | .
O=C(N/N=C/c1ccccc1O)c1cccc2ccccc12 | 27.8 | -13.2 | -14.8 | 66.5* | 40.7* | 21.0 | 39.0
COc1ccccc1Nc1nc(-c2ccc3c(c2)NC(=O)CO3)cs1 | 20.2 | 22.8 | -3.0 | 4.0 | 29.2 | . | .
COc1ccc2c(-c3ccc(OCCN4CCCCC4)cc3)c(-c3ccccc3OC)sc2c1 | . | -41.9 | -13.5 | 1.1 | 10.1 | . | .
Cc1cccc(OCc2nnc(SCC(=O)N3c4ccccc4CC3C)n2C)c1C (stereo not drawn) | 14.7 | 39.5 | -19.7 | 54.4* | 44.4* | -2.0 | 42.2*
CCC(C)(CC(=O)O)CC(=O)Nc1cc(C(F)(F)F)cc(C(F)(F)F)c1 (stereo not drawn) | 6.0 | -1.3 | 8.7 | 0.6 | -3.5 | . | .
N#Cc1ccccc1Cn1cc(/C=C/[N+](=O)[O-])c2ccccc21 | 3.8 | 31.9 | 10.5 | 69.1* | 66.7* | -1.1 | 81.8*
O=C(N/N=C/c1ccc([N+](=O)[O-])o1)c1cc2c(ccc3ccccc32)o1 | . | . | -12.9 | . | . | . | .
O=C(Nc1ccc(OC(F)(F)F)cc1)N1CCN(c2ccnc3cc(Cl)ccc23)CC1 | 8.2 | 35.5 | -22.2 | 74.4* | 46.0* | 27.8 | 67.2*
Cc1ccc(S(=O)(=O)c2ncccc2N)cc1 | -7.3 | -10.6 | 0.8 | -3.4 | 12.3 | . | .
O=C(NCCc1cnn(-c2ccccc2)c1)c1cc(COc2c(F)cccc2F)on1 | 33.7 | 29.3 | 3.6 | 52.1* | 68.1* | 53.0* | 67.8*
Cc1ccc(-n2c(-c3ccc(Cl)cc3)n[nH]c2=S)c(C)c1 | 0.7 | 24.2 | -16.0 | 54.6* | 46.6* | 48.7* | 42.3*
O=C(N/N=C/c1cnc(N2CCCCC2)s1)c1ccc(C(F)(F)F)cc1 | -1.7 | 22.7 | 34.9 | 18.1 | 14.1 | . | .
SMILES | NALP3 yeast inh | tim10-1 inh | PfHsp90 set2 | tim23-1 inh | TIM10 inh | TIM10 conf | tim23-1 confirm
O=C(/C=C/c1ccccc1O)c1ccc(Cl)cc1 | 37.1 | 34.0 | 14.0 | 55.9* | 42.2* | 38.7* | 58.0*
Cc1c(C2(O)CCCCC2)[nH]c2ccc(C(F)(F)F)cc12 | 44.6 | 38.5 | 48.8 | 81.6* | 58.6* | 66.5* | 64.7*
Cc1ccc2c(c1)C(=O)C(=O)N2Cc1ccc(C(F)(F)F)cc1 | 1.4 | 29.9 | 149.8* | 81.9* | 41.3* | 58.1* | 31.9*
O/N=C/c1ccccc1OCc1ccc(Cl)cc1 | 22.5 | 23.0 | -9.8 | 51.8* | 42.5* | -27.2 | 58.5*
CC1=CC(C)(C)N(C(=O)CN2C(=O)c3ccccc3C2=O)c2ccc(C)cc21 | 25.1 | 39.6 | 17.8 | 60.3* | 43.8* | 50.1* | 58.9*
O=C(/C=C/c1ccccn1)c1cc(Cl)cc(Cl)c1O | 3.3 | 37.2 | -4.2 | 63.0* | 61.2* | 53.2* | 24.0
CC(=O)Nc1sc2c(c1C(c1ccc(Cl)cc1)N1CCOCC1)CCCC2 (stereo not drawn) | 15.6 | 29.2 | 32.4 | 50.5* | 41.2* | -53.3 | 55.1*
CCCOC(=O)Oc1ccc2c(=O)c(Oc3cc(C)cc(C)c3)coc2c1 | 19.6 | 37.7 | 4.4 | 50.8* | 46.6* | 41.2* | 52.8*
Cc1ccc(C(=O)Nc2cccc(Oc3ccccc3)c2)o1 | 22.5 | 20.1 | 9.9 | 57.6* | 49.5* | 56.1* | 76.7*
CCOC(=O)CSC1=NC(=O)/C(=C\c2ccc(Cl)cc2)S1 | 38.0 | 37.8 | 64.2 | 71.2* | 49.5* | 58.2* | 44.9*
COc1ccc(CN=C2NN=C(c3ccc(Cl)cc3)CS2)cc1 | -10.8 | 13.6 | 20.1 | 65.3* | 45.6* | 31.5* | 67.7*
Cc1cccc(N=N/C(=C\O)C(=O)c2cccs2)c1 | 16.7 | 38.2 | -56.3 | 58.2* | 43.1* | 44.8* | 60.5*
O=C(Nc1ccc(-c2cn3ccccc3n2)cc1)c1ccco1 | 44.1 | -17.6 | 21.9 | 59.5* | 44.3* | 1.1 | 59.1*
COc1ccc2cc1Oc1ccc(cc1)CC1c3c(cc(OC)c4c3Oc3cc5c(cc3O4)CCNC5C2)CCN1C (stereo not drawn) | 34.0 | -18.0 | . | -22.9 | -14.0 | . | .
Cc1nc2ccc(NC(=O)Cc3ccsc3)cc2s1 | 19.4 | 0.8 | 42.2 | 0.5 | -14.7 | . | .
S=c1[nH]c2ccc3ccccc3c2[nH]1 | 18.0 | 19.3 | -0.8 | 20.7 | 17.0 | . | .
COc1ccc(S(=O)(=O)N2CCN(Cc3ccc(Cl)cc3)CC2)cc1 | 20.2 | 27.8 | 8.1 | 58.4* | 42.3* | 40.4* | 50.5*
COc1ccc(-n2ccnc(SCC(=O)NC3CCCC3)c2=O)cc1OC | 16.3 | -1.6 | -4.7 | 10.8 | 16.2 | . | .
O=C1C(=O)c2ccc(-c3ccccc3)cc2-c2ccccc21 | 11.9 | 36.3 | . | 59.2* | 43.9* | 61.2* | 55.8*
O=C1CSC(c2cccc([N+](=O)[O-])c2)N1Cc1ccccc1 (stereo not drawn) | -14.9 | 11.5 | 3.6 | 9.1 | 15.9 | . | .
Oc1ccc(-c2cc(-c3ccc(O)cc3)nc(-c3ccccc3)n2)cc1 | 4.2 | 31.2 | 10.8 | 61.3* | 67.1* | 62.7* | 61.5*
COc1cc(/C=C/C(=O)OCC(=O)N2CCN(C(=O)c3ccco3)CC2)ccc1O | 2.7 | 11.7 | -24.0 | 6.1 | 4.5 | . | .
